Screens deposited in PubChem BioAssay by National Center for Advancing Translational Sciences (NCATS).
Sampled rows, rich in hits. Any-hit rate of the full collection: about 6.2%.
HCMV inh: human cytomegalovirus inhibition. hit rate 4.5% among 410,000. HFF cells, HCMV-luciferase reporter, 72 h; stronger effect = lower value. activity change, negative = inhibition, % at 57.5 µM; in the data active means activity change below about -60%; inconclusive means no clear call, values can overlap the other calls; inactive means above about -39%
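Steps: HFFs plated, 16 h 37C; compounds added; HCMV-luciferase added to MOI 1 PFU/cell; 72 h 37C; OneGlo reagent, 5 min room temperature; luminescence read, normalized to controls.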
Lassa entry inh: blocks Lassa virus binding to or entry into cells; AID 540256; Potency, µM (series often up to 37.9 µM), without a hit: at the highest dose activity change, negative = inhibition, usual class: inhibitors; hit rate 1.2% among 300,000; Lassa virus pseudotype entry inhibition, cell reporter; calls by dose curve; tested in HEK293 cells; further: potency means the concentration at half of the fitted maximal effect; nearly all actives have a fitted effect of over 50% in size
Marburg entry inh: blocks Marburg virus binding to or entry into cells | Marburg virus pseudotyped entry inhibition, cell reporter | Potency, µM (doses to about 37.8 µM), without a hit: at the highest dose activity change, negative = inhibition, hits mostly inhibitors | hit rate 1.8% among 300,000 | AID 540276; calls by dose curve; tested in HEK293 cells; further: potency means the concentration at half of the fitted maximal effect
FMDV antiviral: foot and mouth disease virus antiviral activity; FMDV antiviral cell-based qHTS; Potency, µM (highest dose often 57.9 µM), without a hit: top-dose activity change, negative = inhibition, usual class: inhibitors; hit rate 1.2% among 410,000; calls by dose curve; tested in HEK293T cells; further: read-out not given here; potency means the concentration at half of the fitted maximal effect; nearly all actives have a fitted effect of over 45% in size
Numbers without * were called inactive; ? = inconclusive; · = no result given; [ ] = remark or other dose. On the % scale 0 is the no-effect control and ±100 the full control effect.

SMILES | HCMV inh | Lassa entry inh | Marburg entry inh | FMDV antiviral
OCCN1CCOCCOc2ccccc2OCCOCC1 | -16 | · | · | 1%
COc1ccccc1CNC(=O)COC(=O)/C=C/c1cccs1 | -26 | 1% | -38% | 8%
COC(=O)c1cc2c(n1S(=O)(=O)c1ccc(C)cc1)C(=O)C(=O)c1[nH]cc(C(=O)OCc3ccccc3)c1-2 | · | 2.8µM* | ? | 11µM*
O=C(NCc1ccccc1Cl)c1csc([C@H]2C[C@H](O)[C@@H](CO)O2)n1 | 14 | · | · | -13%
COc1ccc(CCNCC2C(Oc3ccc(Cl)cc3)C(=O)N2c2ccccc2C)cc1OC (stereo not given) | ? | 5%[46.1 µM] | 11µM* | ?
CC(C)NC(=O)N1CCC(c2nc3ccccc3s2)CC1 | 41 | · | · | -5%
CCN1CCCC1CNC(=O)Cn1nc(C)n2c(cc3cc(C)ccc32)c1=O (stereo not given) | ? | -31%[46.1 µM] | -11%[46.1 µM] | 4%
CCOC(=O)C1=C(C)NC(=O)NC1c1ccc(N2CCC(c3ccccc3)=N2)cc1 (stereo not given) | -30 | · | · | 33%
CCOCCOC(=O)c1[nH]c2c(c1C)C(=O)CC(c1ccccc1)C2 (stereo not given) | -71* | ? | ? | -20%
CCC(=O)Nc1ccc(/C=C(\C(C)=O)C(=O)c2ccccc2)cc1 | -25 | -28% | 15% | 28µM*
CC(=O)N1c2c(cc(Br)cc2S(=O)(=O)N2CCN(c3ccccc3F)CC2)CC1C (stereo not given) | -67* | · | ? | ?
Cc1ccc(C)c(CN2C(=O)c3ccccc3Sc3ccc(C(=O)NCc4cccs4)cc32)c1 | -62* | -11%[46.1 µM] | · | -4%
COc1cccc(CN(C)C(=O)C2CCC(=O)N(Cc3cccc(F)c3)C2)c1 (stereo not given) | 7 | 12% | 22% | -2%
Cc1ccc(-c2ccc(=O)n(CC(=O)NCCN3CCCCC3C)n2)cc1 (stereo not given) | -18 | -4% | 5% | ·
CN=c1scc(-c2ccccc2F)n1/N=C/c1ccc(O)c(O)c1O | -78* | ? | ? | 3.5µM*
Cc1cc(Oc2cccc3c2S(=O)(=O)N([C@H](C)c2ccccc2)C[C@@H](COCc2ccccc2)O3)cc(C)c1C | -93* | · | · | ·
CCOC(=O)N1CCC(NC(=O)CCc2c(C)nc3nc(C)nn3c2C)CC1 | -28 | 3% | -5% | -1%
CSC(=S)NN=C(C)c1cccc(C)n1 | -80* | ? | 5µM* | 5%
CC(=O)N1c2ccc(S(=O)(=O)N3CCCC(C(=O)Nc4cc(C)cc(C)c4)C3)cc2CC1C (stereo not given) | 8 | · | · | -18%
COc1ccccc1CNC(=O)COC(=O)/C=C/c1ccc2ccccc2n1 | -62* | · | · | 23%
Cc1nc2ncnn2c(N2CCN(c3cccc(C(F)(F)F)c3)CC2)c1C | -101* | ? | -15% | ?
CC1CCc2c(sc3nc(C(C)(C)C)nc(N4CCN(C(=O)CCl)CC4)c23)C1 (stereo not given) | -103* | ? | ? | 20µM*
CCCCCc1nc2sc3c(c2c(=O)n1NC(=O)c1ccc([N+](=O)[O-])cc1)CC(C)(C)OC3 | -89* | ? | ? | -13%
CCN(CC)c1ccc(N2C(=O)/C(=C\c3cccnc3)SC2=S)cc1 | 15 | ? | 17% | -9%
CCc1ccc(C2c3[nH]c4ccccc4c3CCN2C(=O)CN2CCN(CC)CC2)cc1 (stereo not given) | 24 | ? | 13µM* | -21%
SMILES | HCMV inh | Lassa entry inh | Marburg entry inh | FMDV antiviral
Cc1ccc(C2=NN(C(=O)c3ccco3)C(O)(C(F)(F)F)C2)cc1 (stereo not given) | -21 | -24%[46.1 µM] | -3%[46.1 µM] | -2%
CCn1cnc2c(Nc3cccc(Cl)c3)nc(N[C@@H]3CCCC[C@H]3N)nc21 | · | · | 6.3µM* | ·
COCCOc1ccc(C(F)(F)F)cc1NC(=O)COC(=O)c1cc([N+](=O)[O-])ccc1N1CCOCC1 | ? | ? | 13µM* | -13%
C=CCN1C(=O)c2ccc(C(=O)N(C)CC(=O)Nc3ccccc3C(F)(F)F)cc2C1=O | 7 | 1% | ? | -20%
Cc1ccc(NC(=O)CN2C(=O)CC(c3ccc(F)cc3)=Nc3ccccc32)cc1F | -81* | 6%[46.1 µM] | · | 10%
CCC(=O)NC(c1ccccc1OC)c1ccc2cccnc2c1O (stereo not given) | · | ? | 4.6µM* | -15%
Cc1cc(C)n(-c2nnc(Nc3ccc(C)c(Cl)c3)c3ccccc23)n1 | -98* | 3%[46.1 µM] | -4%[46.1 µM] | 0%
CCCCCc1c(-c2ccccc2OC)ncn1CCc1ccccc1OC | -83* | · | · | 25µM*
O=C(Nc1cccc(Cl)c1)N1CCN(Cc2ccccc2)CC1 | 47 | · | -1% | 34%
O=C(Nc1nncs1)c1cc(-c2ccncc2)nc2ccc(Cl)cc12 | -37 | -12% | 22% | -11%
CCOC(=O)C1(CCOC)CCN(C(=O)Cc2ccsc2)CC1 | 63 | · | · | -8%
CCN(CC)CCOC(=O)c1ccc(NC(=O)c2nn(-c3ccc(C)cc3)c(=O)c3c2c2ccccc2n3C)cc1 | -100* | -6%[46.1 µM] | ? | -11%
COc1ccc(-c2cc(C(=O)N/N=C(\C)c3cccnc3)c3ccccc3n2)cc1 | 47 | -27% | -20% | 29%
CCOc1ccccc1C1NC(=O)NC(C)=C1C(=O)OC1CCCCC1 (stereo not given) | -20 | ? | -28% | ·
O=C(N/N=C/c1cccs1)c1cccc(NC(=O)c2ccc(Cl)cc2)c1 | -97* | ? | 4% | ·
CCN(CC)S(=O)(=O)c1cc(NC(=O)C(=O)c2c(-c3ccccc3)cc3ccccn23)ccc1C | -97* | ? | ? | -25%
CCC12C=C(C=Cc3ccccc3)C(CC)(C1)C(c1ccccc1)CC2=O (stereo not given) | · | · | 13%[14.2 µM] | ·
CCOc1ccc(C(=O)Nc2ccc(S(=O)(=O)N(Cc3ccccc3)c3ccccc3)cc2)cc1 | -61* | -25%[46.1 µM] | ? | -12%
Cc1nn2c(N3CCN(C4CCCC4)CC3)cc(C(C)(C)C)nc2c1-c1ccccc1 | -1 | -2% | 8% | 10%
Cc1oc(-c2ccccc2F)nc1CS(=O)(=O)CC(=O)N1CCN(c2ccc(Cl)cc2)CC1 | -83* | ? | -27%[46.1 µM] | 16µM*
COc1cccc(/C=N/Nc2snc(SC)c2C#N)c1 | 6 | 5.6µM* | ? | -10%
CN1CCN(C(=O)c2ccc3c(c2)NC(=O)/C(=C/c2ccccc2)S3)CC1 | -69* | · | · | -10%
Cc1cc(/C=C(\C#N)C(N)=O)c(C)n1-c1ccc(N2CCOCC2)c([N+](=O)[O-])c1 | -75* | -23% | ? | ?
COc1cc([N+](=O)[O-])cc(/C=N/NC(=O)c2cccnc2)c1O | -88* | · | · | -10%
CCCCC(=O)Nc1cc(C)c(NC(=O)c2cccs2)cn1 | -10 | 2% | 3% | 1%
COc1ccc(-c2noc(CCC(=O)NCCN3CCN(c4ccccc4F)CC3)n2)cc1 | -35 | ? | ? | ?
Cc1ccccc1-c1nn(-c2ccc(F)cc2F)cc1CNCCN(C)C | -34 | 7% | -7%[46.1 µM] | -3%
